Assay results reported in PubChem BioAssay (NCATS).
Inconclusive results are not listed. Calls of active or inactive are those of the source. Calls follow the shape of the dose curve; as a rule, active = well fitted inhibition curve with a large enough effect; inconclusive = small, poorly fitted or top-dose-only effect; inactive = flat fitted curve, though single readings scatter. Where a SMILES comes first, the peptide text is derived from it. [ ]: non-standard residue; d: D form. Hyp = O=C(O)[CH]1C[CH](O)CN1; Phe(ol) = N[CH](CO)Cc1ccccc1; Iva = CC[C](C)(N)C(=O)O; Aib = CC(C)(N)C(=O)O

These compounds were tested against Calcium and integrin-binding protein 1 (Homo sapiens) (UniProt Q99828) (assay: Primary qHTS for Identification of Calcium Integrin Binding Protein 1 (CIB1) Competitor (AID 1508620;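 as to activity change, negative = inhibition: GST tagged CIB1 binding a fluorescein labelled alphaIIb integrin peptide tracer; top concentration of the series differs between compounds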)). Details: CIB1-GST / FITC-alphaIIb peptide fluorescence polarization; series mostly up to 114 µM; activity change, negative = inhibition: at the top concentration.
Description: Assay Provider: Ulhas P. Naik, PhD Sidney Kimmel Medical College Thomas Jefferson University, Philadelphia, PA Primary function of platelets is to maintain hemostasis. At the site of vascular injury, platelets adhere to adhesive proteins such as collagen and von Willebrand factor. Adherent platelets are activated and generate soluble platelet agonists such as thrombin, ADP and thromboxane A2. Following exposure of circulating platelets to these agonists, results in platelet shape change, granule secretion and activation of platelet integrin alphaIIb-beta3. Ligand binding to activated integrin alphaIIb-beta3 triggers outside-in signaling, leading to platelet aggregation, stabilization of platelet plug, and clot retraction. Upon atherosclerotic plaque rupture also causes platelet plug formation, which underlies a number of cardiovascular diseases such as myocardial infraction and stroke. A number of anti-platelet drugs such as aspirin, clopidogrel, prasugrel, vorapaxar, and eptifibatide are currently available to prevent the thrombotic complications. However, these anti-platelet agents have several limitations including inherent variability in individual responses, developing resistance, and serious bleeding side effects. For these reasons they are not suitable for long-term protection. Based on the experiences with current anti-platelet drugs, it appears that the most useful therapeutic approach is to intersect the secondary responses such as integrin outside-in signaling or recruitment of platelets by TxA2 and secreted ADP. Compounds, which can largely preserve the primary hemostatic function of platelets but inhibit secondary response will be most desired therapeutic agents for treatment of cardiovascular disease. CIB1 is a calcium integrin binding protein, which specifically interact with the alphaIIb subunit of integrin alphaIIb-beta3. Binding of CIB1 to alphaIIb regulates the outside-in signaling in platelets, which is needed for thrombus stabilization and thrombus growth. […] Therefore, we propose that discovery of a small molecule that can prevent the association of CIB1 and alphaIIb-beta3 will be a potential anti-platelet agent that can block the thrombus formation without undue effect on hemostasis. Reference: [1] Naik MU, Nigam A, Manrai P, et al. CIB1 deficiency results in impaired thrombosis: the potential role of CIB1 in outside-in signaling through integrin alpha IIb beta 3. J Thromb Haemost.
PROTOCOL TABLES SEQUENCE No. (1, 2, 3, etc.); […] (e.g., Cells, Incubation, Reagent, etc.); VALUE and DESCRIPTION. 1; Reagent; 3 uL; Protein or buffer (4/3x) 2; Compound; 46 nL; Control inhibitor / compound library 3; Time; 15 min; Room temperature incubation 4; Reagent; 1 uL; Fluorescent labeled peptide (4x) 5; Time; 1000 rpm; Centrifuge 6; Time; 15 min; Room temperature incubation 7; Detection; Ex 480/ Em 540; ViewLux Fluorescence Read NOTES (numbers refer to sequence above) 1; Protein Mixture: C1B1-GST (final concentrations of 1 uM). […] 3; Room temperature incubation. 4; Fluorescent Labeled Peptide: FITC-aIIb (final concentration of 100 nM). Sequence of alphaIIb peptide: Acetyl-[…]-FITC (purity is 95.83%). 5; Centrifuge 1000 rpm (164 g) for 15 seconds. 6; Room temperature incubation. 7; ViewLux Fluorescent Polization Read: excitation = 480(20) / emission = 540(25) S and P; FITC Dichroic mirror.
% is scaled to controls: 0 for no effect and ±100 for the full control effect; potency is read from the fitted curve at half-maximal effect.

Chain of Calcium and integrin-binding protein 1 (Homo sapiens) (Q99828 whole entry, looked up): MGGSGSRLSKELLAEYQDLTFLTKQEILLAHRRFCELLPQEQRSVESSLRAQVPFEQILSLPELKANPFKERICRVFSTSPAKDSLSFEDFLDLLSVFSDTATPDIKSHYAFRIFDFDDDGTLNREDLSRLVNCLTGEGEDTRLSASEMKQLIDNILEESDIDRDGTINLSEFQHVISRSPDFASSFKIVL

Row | Compound | activity change, negative = inhibition | Potency
1 | CNc1nc(NCc2ccc(NS(C)(=O)=O)cc2Cl)cc(-c2ccccn2)n1 | -0.61% (inactive) | 
2 | COc1ccc([C@H](Cc2ccncc2)c2ccccc2)cc1OC1CCCC1 | 0.805% (inactive) | 
3 | C=CC(C)(O)CC/C=C(\C)C(=O)OC1C(O)C(CO)OC(OC(=O)C23CCC(C)(C)CC2C2=CCC4C5(C)CCC(OC6OC(COC7OCC(OC(C)=O)C(O)C7OC7OC(COC(C)=O)C(O)C(O)C7OC(C)=O)C(O)C(O)C6OC6OCC(O)C(O)C6O)C(C)(C)C5CCC4(C)C2(C)C(O)C3O)C1OC1OCC(OC2OCC(O)C(OC3OCC(O)C(O)C3O)C2O)C(O)C1O (stereo not given) | 5.75% [at 12.4 µM] (inactive) | 
4 | C[C@H]1CC[C@@]2(OC1)O[C@H]1CC3C4CC[C@H]5C[C@@H](O)CC[C@]5(C)C4=CC(=O)[C@]3(C)[C@H]1[C@@H]2C (stereo not given in full) | 3.35% [at 57.7 µM] (inactive) | 
5 | O=C1NC(=O)C(c2cnc3ccccn23)=C1c1cn2c3c(cc(F)cc13)CN(C(=O)N1CCCCC1)CC2 |  | inactive
6 | CC(=O)O[C@@H]1C[C@]2(C)[C@@]3(CCC4[C@@]5(C)CC[C@H](O[C@@H]6O[C@H](C(=O)O)[C@@H](O)[C@H](OC7OC(CO)C(O)C(O)[C@H]7O[C@@H]7O[C@@H](C)[C@H](O)[C@@H](O)[C@H]7O[C@@H]7OC[C@](O)(CO)[C@H]7O)[C@H]6OC6OC(CO)C(O)C(O)C6O)C(C)(C)C5CC[C@]42C)OC[C@@]12CCC(C)(C)CC23 (stereo not given in full) | -0.726% [at 12.4 µM] (inactive) | 
7 | C/C(=C/C=C\C=C\Cc1cnco1)[C@@H](O)C(C)(C)C(N)=O | 5% (inactive) | 
8 | CC(=O)NC(C(=O)O[C@H]1CCC(C)(C)[C@@H]2CC=C3C(=O)OCC3(O)[C@@]12C)C(C)C (stereo not given in full) | -2.4% [at 57.7 µM] (inactive) | 
9 | CCOC(=O)C1=Cc2ccc(C(F)(F)C(F)(F)F)cc2N=C(N)C1 | -3.16% (inactive) | 
10 | CC1OC(=O)C[C@@H]2C(C(=O)O)=CO[C@@H](O[C@H]3O[C@H](CO)[C@@H](O)[C@H](O)[C@H]3O)[C@H]12 (stereo not given in full) | -1.31% [at 57.7 µM] (inactive) | 
11 | CNc1nc(Nc2ccc(C(=O)N3CCOCC3)cc2OC)nc2[nH]cc(Cl)c12 | 3.11% (inactive) | 
12 | COc1cc2c(NC3CCN(C(C)C)CC3)nc(N3CCC(F)(F)CC3)nc2cc1OCCCN1CCCC1 | 0.048% (inactive) | 
13 | COC1CCN(C(=O)c2cc(Cc3n[nH]c(=O)c4ccccc34)ccc2F)CC1 | 4.55% (inactive) | 
14 | Cn1sc(=O)n(Cc2ccccc2)c1=O |  | 8.91 µM (active)
15 | COc1ccc([C@H]2OC[C@H]3O[C@@H](O[C@H]4[C@@H]2NC[C@@H]4O)[C@H](O)[C@H]3O)cc1 | -2.38% [at 57.7 µM] (inactive) | 
16 | CCn1c(-c2nonc2N)nc2c(C#CC(C)(C)O)ncc(OCC3CCCNC3)c21 (stereo not given) | -0.0601% (inactive) | 
17 | COc1cc2ncnc(Nc3cccc(I)c3)c2cc1OC | -2.81% (inactive) | 
18 | O=C1Cc2c([nH]c3ccc(Br)cc23)-c2ncccc2N1 | 1.07% (inactive) | 
19 | O=S(=O)(c1ccccc1)N(CC(F)(F)F)c1ccc(C(O)(C(F)(F)F)C(F)(F)F)cc1 | 0.0393% (inactive) | 
20 | Fc1ccc2c(CCNCc3cccc(OCC(F)(F)C(F)F)c3)c[nH]c2c1 | 0.774% (inactive) | 

Row | Compound | activity change, negative = inhibition | Potency
21 | CCC(C)(NC(=O)C(CCC(N)=O)NC(=O)C1CC(O)CN1C(=O)C(C)(C)NC(=O)C(C)(C)NC(=O)C(CC(C)C)NC(=O)CNC(=O)C(NC(=O)C(C)(C)NC(=O)C(C)(C)NC(=O)C(C)(C)NC(=O)C(Cc1ccccc1)NC(C)=O)C(C)C)C(=O)N1CC(O)CC1C(=O)NC(C)(C)C(=O)NC(CO)Cc1ccccc1 (stereo not given) (Ac-F[Aib][Aib][Aib]VGL[Aib][Aib][Hyp]Q[Iva][Hyp][Aib][Phe(ol)]; configuration not given here) | 1.74% [at 12.4 µM] (inactive) | 
22 | C/C=C(\C)C(=O)O[C@H]1C=C(CO)C(=O)[C@H](OC(C)=O)[C@H]1C(C)C | -17.9% [at 57.7 µM] (inactive) | 
23 | CN(C)c1cccc(Oc2cnc(Nc3cccc(O)c3)nc2)c1 | -1.83% (inactive) | 
24 | COc1ccc(-n2c(SCCCN3C(=O)c4cccc5cccc(c45)C3=O)nnc2-c2ccncc2)cc1 | -5.93% (inactive) | 
25 | CCCc1cc(C)n(C)c(=O)c1CN(C)C(=O)c1cc(-c2ccc(N3CCN(C(C)C)CC3)nc2)cc2c1cnn2C(C)C | 0.171% (inactive) | 
26 | Cc1cc(F)c(C(=O)Nc2cccc(-c3nncn3C(C)C)n2)cc1-n1cnc(C2CC2)c1 | 0.135% [at 57.7 µM] (inactive) | 
27 | COc1cc(CN(CCN)C(=O)c2cccs2)ccc1OCc1ccccc1 | 2.11% (inactive) | 
28 | CN(C)C(=O)Nc1cccc(-c2ccc(N(C)C)cc2)c1 | 0.991% (inactive) | 
29 | COc1cc(Br)c(S(=O)(=O)Nc2ccc(Cl)c(O[C@@H]3CCN(C)C3)c2)cc1OC | 3.62% (inactive) | 
30 | C=CC(C)(O)CC/C=C(/C)COC(=O)C(C)C1CCC(C)(C=C)O1 (stereo not given) | -5.93% [at 57.7 µM] (inactive) | 
31 | COc1ccc(-c2ccc3c(N4CCOCC4C)nc(N4CCOCC4C)nc3n2)cc1CO (stereo not given) | -5.4% (inactive) | 
32 | CN(C)C(=O)NC1(c2ccccc2)CCN(CCC[C@]2(c3ccc(Cl)c(Cl)c3)CCCN(C(=O)c3ccccc3)C2)CC1 | 0.827% (inactive) | 
33 | C/C=C/C=C/C=C/C(=O)O[C@@H]1C=C2COC(=O)[C@]2(O)[C@@]2(C)CCCC(C)(C)[C@H]12 | -5.63% [at 57.7 µM] (inactive) | 
34 | COc1ccc2cc(-c3cc(-c4cc(Cl)cc(Cl)c4)nn3C(C)c3ccc(C(=O)NCCC(=O)O)cc3)ccc2c1 (stereo not given) | 4.36% (inactive) | 
35 | CCCOc1ccc(S(=O)(=O)N2CCN(CCO)CC2)cc1-c1nc2c(CCC)cn(CC)c2c(=O)[nH]1 | 4.28% (inactive) | 
36 | O=C(CCl)Nc1cccc(NC2=NS(=O)(=O)c3ccccc32)c1 | -4.11% (inactive) | 
37 | O=C(Nc1ccccc1C(=O)Nc1ccc(CCO)cc1)c1ccc([N+](=O)[O-])cc1 | -0.0606% (inactive) | 
38 | C[C@@H]1O[C@@H](O[C@H]2CC[C@@]3(C)C(CC[C@]4(C)C3CC=C3[C@@H]5CC(C)(C)CC[C@]5(C(=O)O[C@@H]5O[C@H](CO)[C@@H](O)[C@H](O)[C@H]5O)CC[C@]34C)[C@]2(C)CO)[C@H](O)[C@H](O[C@@H]2O[C@H](CO)[C@@H](O)[C@H](O)[C@H]2O)[C@H]1O (stereo not given in full) | 1.16% [at 30.2 µM] (inactive) | 
39 | Nc1nc(O)c(C2=C3C(=Nc4ccccc43)C(=O)NCC2)[nH]1 | 0.502% (inactive) | 
40 | CS(=O)(=O)c1ccc(Oc2cc(F)cc(C#N)c2)c2c1[C@H](O)C(F)(F)C2 | -2.08% [at 57.7 µM] (inactive) | 
